Data published in PubChem BioAssay AID1259397 (Fisher Drug Discovery Resource Center, 2018).
Values joined by “and” are separate entries in the source; they are usually repeats but may differ in a detail not shown here. Equal values may be shown once. Among all 130,000 compounds or so, about 230 (0.18%) were called active. This is one part of a sample in which actives are shown more often than they occur. Values without a mark were called inactive.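 How the source made its calls: active means inhibition of cGAS enzyme activity at or above 60%; inactive means the rest.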

Each compound was assayed against Cyclic GMP-AMP synthase (Mus musculus) (UniProt Q8C6L5) (assay: inhibitors of Mus musculus cyclic GMP-AMP synthase, initial high-throughput assay, cell-free, RapidFire MS (AID 1259397;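 further: enzyme stimulated by 45 bp dsDNA with ATP and GTP substrates; cGAMP share of summed cGAMP plus half ATP and half GTP signals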)). Settings: recombinant mouse cGAS, cGAMP by RapidFire MS; at 12.5 µM; active compounds read high.
Sequence of Cyclic GMP-AMP synthase (Mus musculus) (Q8C6L5 whole entry, looked up): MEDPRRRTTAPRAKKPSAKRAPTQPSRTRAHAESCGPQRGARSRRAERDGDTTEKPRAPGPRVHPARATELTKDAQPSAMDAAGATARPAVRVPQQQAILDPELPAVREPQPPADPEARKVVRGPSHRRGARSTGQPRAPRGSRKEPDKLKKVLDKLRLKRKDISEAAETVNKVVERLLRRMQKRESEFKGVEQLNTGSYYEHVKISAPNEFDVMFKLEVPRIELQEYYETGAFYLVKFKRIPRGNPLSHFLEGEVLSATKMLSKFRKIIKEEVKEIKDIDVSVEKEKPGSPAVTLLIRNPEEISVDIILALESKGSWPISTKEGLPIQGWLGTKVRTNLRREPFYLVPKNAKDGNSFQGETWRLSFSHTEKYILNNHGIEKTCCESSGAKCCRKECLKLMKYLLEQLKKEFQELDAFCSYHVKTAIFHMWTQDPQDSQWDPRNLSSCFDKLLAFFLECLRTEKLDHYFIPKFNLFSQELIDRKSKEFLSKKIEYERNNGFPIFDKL

| SMILES | inhibition |
| --- | --- |
| CSCc1ccc(C(=O)N2CCCC(C(=O)c3ccc4c(c3)OCO4)C2)o1 (centres undefined) | -4.82% |
| Cc1nc2c(c(NCc3csc(-c4cnccn4)n3)n1)CCN(C)CC2 | -14.9% |
| O=C(NC[C@H]1C[C@H]2C=C[C@H]1C21CC1)C1CCN(Cc2ccco2)CC1 | -6.29% |
| OCC1(Cc2ccccc2Cl)CCN(C2CCN(c3ccccc3)CC2)CC1 | -7.34% |
| OC(c1ccc(Cl)c(F)c1)c1ncc(-c2ccccc2Cl)[nH]1 (centres undefined) | -1.95% |
| CN=c1scc(-c2ccc(Br)cc2)n1N=Cc1cc(OC)c(OC)c(OC)c1 | -11.7% |
| Cc1ccc(C)c(C=C2SC(N3CCOCC3)=NC2=O)c1 | -2.54% |
| CCc1ccc(Cl)c(CC)c1NC(=O)c1cnccn1 | -4.79% |
| Cc1nc2ccc(C(=O)N3CCC4(CC3)Nc3ccccc3C(=O)N4CCO)cc2[nH]1 | -0.499% |
| CC(C)Nc1ncc(C(=O)N(Cc2ccco2)C(C)C(C)C)cn1 (centres undefined) | -1.04% |
| C=C(C)Cn1c(N2CCN(Cc3cccc(C)c3)CC2)nc2c1c(=O)[nH]c(=O)n2C | -6.09% |
| COc1ccccc1/C=C/C=C1\N=C(c2ccc(C(C)(C)C)cc2)OC1=O | -5.55% |
| Cc1nc2c(cnn2C(C)C)c(C)c1CCC(=O)NC1CCCC1 | -7.8% |
| Cc1ccc(-c2nc(CCNC(=O)c3cccc(C)c3)cs2)cc1 | 5.19% |
| CC(C)CCN(CCC#N)Cc1ncc(Cl)n1C | -8.32% |
| CCC1CCC(N(CC(=O)NC(C)C(=O)N(C)C)C(C)c2ccc(F)cc2)CC1 (centres undefined) | -8.3% |
| CCCN(C)CC1CCN(C(C)C(=O)Nc2ccc(C(F)(F)F)cc2)C1 (centres undefined) | 93.9% (active) |
| Cc1nc(-c2cccs2)sc1C(=O)OCc1cc(=O)n2c(C)csc2n1 | 17.2% |
| CN(C)/C=C(\C(=O)c1ccc(Cl)c(Cl)c1)c1nnnn1-c1ccccc1 | -2.94% |
| CCOc1ccc2c(c1)C(C)CC(C)(C)N2C(=O)C1CCN(C(=O)C2CC2)CC1 (centres undefined) | -7.85% |
| O=C(CSc1nnc(-c2ccco2)o1)NC1CC1 | -7.76% |
| O=C(CC1CSc2nccc(=O)n21)Nc1ccc(Oc2ccccc2)cc1 (centres undefined) | -4.45% |
| COc1ccccc1-c1n[nH]c(=S)n1-c1ccc(C)cc1 | -2.19% |
| O=S(=O)(c1ccc2c(c1)OCCCO2)N1CCCC(c2nc3ccccc3s2)C1 (centres undefined) | 10% |

| SMILES | inhibition |
| --- | --- |
| CC(C)(C)SCCNC(=O)CN(c1ccc(Cl)cc1Cl)S(=O)(=O)c1ccccc1 | -1.39% |
| CC(C)Cn1c(CN(Cc2ccccc2)CC2CC2)cnc1S(C)(=O)=O | -12.5% |
| Cc1ccc(C(=O)Nc2ccc(C(=O)NCC(N)=O)cc2)cc1Cl | -5.23% |
| COCCn1c(-c2cc(OC)ccc2OC)csc1=Nc1ccc(OC)cc1 | -17.5% |
| N#Cc1ccc(F)c(COC(=O)c2cncc(Br)c2)c1 | 6.6% |
| CN1CCN(c2ccc(NC(=O)c3cccs3)c(C(F)(F)F)c2)CC1 | -17.2% |
| O=C(Nc1ccc(F)cc1)Nc1ccc(OC(F)F)cc1 | -13.8% |
| CN(Cc1ccc(Br)s1)C(=O)CSCc1ccc(C#N)cc1 | 7.87% |
| N#Cc1ccc(C2=CSC3=NS(=O)(=O)CCN23)cc1 | -8.31% |
| Cc1cc(C)n(CCNC(=O)CN2CCN(c3ccc4c(c3)OCCO4)C2=O)n1 | -5.72% |
| Cc1ccc(-c2cnc(C(O)c3cccc(C)c3C)[nH]2)cc1 (centres undefined) | -3.19% |
| CC(=O)N(C)c1ccc(NC(=O)CNCCc2cccs2)cc1 | -11.1% |
| Cc1cccc[n+]1CC(=O)C12CC3CC(CC(C3)C1)C2 | -6.75% |
| CCN(CCn1cccn1)C(=O)CC1C(=O)NCCN1C1Cc2ccccc2C1 (centres undefined) | 3.93% and -3.95% |
| O=C(C=Cc1ccsc1)N1CCN(S(=O)(=O)c2cc(F)ccc2F)CC1 | -8.87% |
| COc1ccc2c(c1)CCc1cc(C(=O)NC(C)c3c(C)nn(C)c3C)sc1-2 (centres undefined) | 0.0306% |
| O=C(CCSCc1ccccn1)NCc1ccc(Br)s1 | 7.74% |
| O=C(NCCc1ccccc1)C1=COC2=NC(=O)N(Cc3ccccc3C(F)(F)F)CCN12 | -9.37% |
| CCC(C(=O)N1CC=CCC1)n1cc(C(C)=O)c2ccccc21 (centres undefined) | -14.3% |
| CCc1ccc2oc3c(c(=O)c2c1)C(c1cccc([N+](=O)[O-])c1)N(c1cc(C)on1)C3=O (centres undefined) | -10.5% |
| CC1(C(=O)NCc2ccc3c(c2)OCO3)CCN1CCc1ccccc1 (centres undefined) | -12.7% |
| CC(C)Cc1ccc(C(=O)c2cccs2)cc1 | 2.67% |
| CC1CN(Cc2ccccc2F)CCO1 (centres undefined) | -0.301% |
| CCCN(C(=O)c1ccc(-n2ccnc2)cc1)C1CCCC1 | -16.4% |

| SMILES | inhibition |
| --- | --- |
| O=C1NC(=O)C(=Cc2ccc(C(=O)O)cc2)S1 | 35.6% |
| Cn1c(=O)c2c(nc(CN3CCCCC3)n2Cc2cccc3ccccc23)n(C)c1=O | -3.06% |
| COc1ccccc1OCCCOc1ccc(Cl)cc1Cl | -12.4% |
| Cc1c(C(=O)NCc2cccs2)sc(=O)n1Cc1ccccc1C(F)(F)F | -4.53% |
| Cc1ccc(NC(=O)CN2CCCN(c3ccc(C(F)(F)F)cn3)CC2)cc1 | -2.92% |
| CCCn1c(=O)c2c(nc3n2CCN3c2cc(C)ccc2C)n(C)c1=O | -2.17% |
| Cc1cnn(CC2CCN(C(=O)c3ccccc3C3CCNC3)CC2)c1 (centres undefined) | 3.82% |
| COC(=O)CCC(=O)N1CCCC(C(=O)c2ccc(-c3ccccc3)cc2)C1 (centres undefined) | -2.49% |
| Cc1cc(CN2CCN3C(=O)CNC(=O)C3C2)ccc1N1CCCC1 (centres undefined) | -4.4% |
| CCCNc1nc2c(C)cccn2c(=O)c1C=C1SC(=S)N(CC(C)C)C1=O | -5.08% |
| Fc1ccc(-c2[nH]ncc2CNCc2ccc(OC(F)(F)F)cc2)c(F)c1 | -8.38% |
| CC(Nc1ncnc2sc3c(c12)CCCC3)c1ccccc1 (centres undefined) | -2.34% |
| CN(C)c1ccc(N2CC(=O)C(c3nc(-c4cccc(Cl)c4)cs3)C2=N)cc1 (centres undefined) | -4.69% |
| O=C1NC(=S)SC1=Cc1ccccc1F | 62.6% (active) |
| CCc1ccc(NC(=O)C(C)n2cc(C(F)(F)F)ccc2=O)cc1 (centres undefined) | -4.23% |
| O=C1CN(c2ccc(NC(=O)c3ccc4c(c3)COC4)cc2)CCN1 | -2.78% |
| Cc1sc2ncn(CC(=O)c3ccc[nH]3)c(=O)c2c1C | 14.3% |
| CC(N)=C(C#N)C(=O)COC(=O)c1ccc([N+](=O)[O-])o1 | -1.77% |
| O=C(NCC1(c2ccc(F)cc2)CCCC1)C1CCN(C(=O)C2CC2)CC1 | 0.199% |
| COc1ccc(C2=CCN(C(=O)c3csc(NC(C)=O)n3)CC2)cc1 | -5.03% |
| CN(C)CCNc1cc(-c2n[nH]c(C(F)(F)F)n2)c2cc[nH]c2n1 | -6.32% |
| O=c1oc2c(CN3CC4CC(C3)c3cccc(=O)n3C4)c(O)ccc2cc1-c1nc2ccccc2s1 (centres undefined) | -0.297% |
| COC(=O)c1ccc(-c2nc(CN3CCN(C(=O)c4cccc(OC)c4)CC3)c(C)o2)cc1 | -3.22% |
| COc1ccc(NC(=O)CCC2CCN(Cc3ccc(SC)cc3)CC2)c(OC)c1 | -5.25% |

| SMILES | inhibition |
| --- | --- |
| CS(=O)(=O)Cc1nc(-c2cc3c(cc2F)NC(=O)CC3)cs1 | -12.8% |
| COc1cc(NC(=O)[C@@H](C)N2Cc3ccc(NCC(C)C)nc3C2=O)cc(OC)c1 | 7.27% |
| N#Cc1ccc(NC(c2ccccc2)c2ccccn2)nc1 (centres undefined) | 9.13% |
| C=CCNC(=O)c1cccnc1-c1ccc(OC)c2ncccc12 | -6.67% |
| Cc1cc(C)c(S(=O)(=O)Nc2ccc(-c3cn4ccc(C)nc4n3)cc2)c(C)c1 | -25.3% |
| Cc1noc(CNC(=O)C2CC(=O)N(CC(F)(F)F)C2)n1 (centres undefined) | 1.05% |
| Cc1ccc(C(=O)N2CCCC(C(=O)NC3C4CCc5ccccc5C43)C2)cc1 (centres undefined) | -4.85% |
| Cc1c(C)c(C)c(C(=O)C2CCN(C(=O)CC3NC(=O)NC3=O)CC2)c(C)c1C (centres undefined) | -1.46% |
| CC1=C(C(=O)N2CCC(N3CCC(C(=O)NCC4CCCO4)CC3)CC2)OCCO1 (centres undefined) | -2.1% |
| O=C(CCc1nc2ccccc2s1)NC1CCN(Cc2ccccc2)C1 (centres undefined) | -1.33% |
| COc1ccc(OC)c(C2CCCN2Cn2nc(-c3ccccc3F)n(C)c2=S)c1 (centres undefined) | -6.22% |
| COc1cc(C)c(CN2CCN(C(=O)C3=COCCO3)CC2)cc1OC | 0.561% |
| CC(Nc1cccc(Br)c1)N1C(=O)CCC1=O (centres undefined) | -5.36% |
| C=CCN(CC=C)C(=O)CSc1nc2scc(-c3ccc(F)cc3)c2c(=O)n1C | 11.1% |
| CCC(N)(C(=O)OC)c1ccccc1 (centres undefined) | -5.42% |
| CCn1nc(C(=O)NNC(=O)c2c(C)noc2C)c2ccccc2c1=O | -0.0832% |
| Cc1cccc(Nc2ncccc2C(=O)NCc2ccccn2)c1C | 1.13% |
| Cc1[nH]n(-c2nc(O)c(C)c(=O)[nH]2)c(=O)c1CCO | -3.37% |
| CCCn1c(=O)n(C)c(=O)c2c(SCC(=O)C(C#N)=C(C)N)nc(CC(C)C)nc21 | -1.38% |
| Cc1ccccc1NC(=O)Cn1cc(S(=O)(=O)c2ccc(F)cc2)c(=O)c2cc3c(cc21)OCO3 | -8.2% |
| CCn1ccnc1CN(C)C(=O)c1cc(COc2cccc3cnccc23)on1 | -1.51% and -6.44% |
| COc1cccc(N2C[C@@H]3C[C@@H](c4cccs4)N4CCC[C@@]34C2=O)c1 | -6.87% |
